# Data as given in the supplement of paper PMC10849652.
# Of roughly 8,800 targets only a part is listed; those with a hit were picked by preference. About 0.5% of all pairs of compound and target were hits. Values without a mark were called inactive.
# How the values were obtained:
# Test in all cases: log2 fold change, soluble protein after heating vs DMSO (PISA); higher = thermal stabilisation; K562 lysate, 10 uM; active = over 0.2 and 3.5 SD of the protein, either way, in both replicates (recomputed)
# lapatinib = compound: CS(=O)(=O)CCNCc1ccc(-c2ccc3ncnc(Nc4ccc(OCc5cccc(F)c5)c(Cl)c4)c3c2)o1 [lapatinib]
# Summary of the method: (§1)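 Soluble protein was defined as the supernatant remaining after 21,000xg for 90 min, following pooling of heated aliquots and adjustment to 0.5% NP-40 at 4°C. Before that, crude K562 extract at 1 mg/mL protein in PBS pH 7.4 with 1 mM MgCl2 was treated with 10 μM compound for 30 min and heated for 3 min across 48°C-58°C. Quantification used TMTpro 16plex LC-MS/MS with channel sums equalised, and values are log-two fold changes in thermal stability relative to solvent controls from duplicates.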
# pictilisib = compound: CS(=O)(=O)N1CCN(Cc2cc3nc(-c4cccc5[nH]ncc45)nc(N4CCOCC4)c3s2)CC1 [pictilisib]
# Summary of the method: as §1
# crizotinib = compound: C[C@@H](Oc1cc(-c2cnn(C3CCNCC3)c2)cnc1N)c1c(Cl)ccc(F)c1Cl [crizotinib]
# Summary of the method: as §1
# [1] = compound: C[C@H](C1=CC=C(C=C1)C(=O)NC2=C3C=CNC3=NC=C2)N
# Summary of the method: as §1
# duvelisib = compound: C[C@H](Nc1ncnc2nc[nH]c12)c1cc2cccc(Cl)c2c(=O)n1-c1ccccc1 [duvelisib]
# Summary of the method: as §1
# gandotinib = compound: Cc1cc(Nc2cc(CN3CCOCC3)c3nc(C)c(Cc4ccc(Cl)cc4F)n3n2)n[nH]1 [gandotinib]
# Summary of the method: as §1
# tozasertib = compound: Cc1cc(Nc2cc(N3CCN(C)CC3)nc(Sc3ccc(NC(=O)C4CC4)cc3)n2)n[nH]1 [tozasertib]
# Summary of the method: as §1
# doramapimod = compound: Cc1ccc(-n2nc(C(C)(C)C)cc2NC(=O)Nc2ccc(OCCN3CCOCC3)c3ccccc23)cc1 [doramapimod]
# Summary of the method: as §1
# bafetinib = compound: Cc1ccc(NC(=O)c2ccc(CN3CC[C@H](N(C)C)C3)c(C(F)(F)F)c2)cc1Nc1nccc(-c2cncnc2)n1 [bafetinib]
# Summary of the method: as §1
# [2] = compound: Cc1cccc(CC(=O)N2CCc3c2ccc(-c2cn(C)c4ncnc(N)c24)c3F)n1
# Summary of the method: as §1
# nilotinib = compound: Cc1cn(-c2cc(NC(=O)c3ccc(C)c(Nc4nccc(-c5cccnc5)n4)c3)cc(C(F)(F)F)c2)cn1 [nilotinib]
# Summary of the method: as §1
# [3] = compound: Cc1nc(Nc2n[nH]c3c2CN(C(=O)N[C@H](CN(C)C)c2ccccc2)C3(C)C)c2sccc2n1
# Summary of the method: as §1
# dasatinib = compound: Cc1nc(Nc2ncc(C(=O)Nc3c(C)cccc3Cl)s2)cc(N2CCN(CCO)CC2)n1 [dasatinib]
# Summary of the method: as §1
# [4] = compound: Cc1ncc(-c2ccnc(Nc3ccc(S(C)(=O)=O)cc3)n2)n1C(C)C
# Summary of the method: as §1
# [5] = compound: Cn1cc(-c2ccc3c(c2)CCN3C(=O)Cc2cccc(C(F)(F)F)c2)c2c(N)ncnc21
# Summary of the method: as §1
# quisinostat = compound: Cn1cc(CNCC2CCN(c3ncc(C(=O)NO)cn3)CC2)c2ccccc21 [quisinostat]
# Summary of the method: as §1
# tipifarnib = compound: Cn1cncc1[C@@](N)(c1ccc(Cl)cc1)c1ccc2c(c1)c(-c1cccc(Cl)c1)cc(=O)n2C [tipifarnib]
# Summary of the method: as §1
# [6] = compound: NC(=O)Nc1cc(-c2cccc(F)c2)sc1C(=O)N[C@H]1CCCNC1
# Summary of the method: as §1
# [7] = compound: NC(=O)c1cnc(N[C@@H]2CCCC[C@@H]2N)nc1Nc1cccc(-n2nccn2)c1
# Summary of the method: as §1
# [8] = compound: NC1(c2ccc(-c3nc4ccn5c(=O)[nH]nc5c4cc3-c3ccccc3)cc2)CCC1
# Summary of the method: as §1
# Chain of UniProt P53985 (P53985 whole entry, looked up): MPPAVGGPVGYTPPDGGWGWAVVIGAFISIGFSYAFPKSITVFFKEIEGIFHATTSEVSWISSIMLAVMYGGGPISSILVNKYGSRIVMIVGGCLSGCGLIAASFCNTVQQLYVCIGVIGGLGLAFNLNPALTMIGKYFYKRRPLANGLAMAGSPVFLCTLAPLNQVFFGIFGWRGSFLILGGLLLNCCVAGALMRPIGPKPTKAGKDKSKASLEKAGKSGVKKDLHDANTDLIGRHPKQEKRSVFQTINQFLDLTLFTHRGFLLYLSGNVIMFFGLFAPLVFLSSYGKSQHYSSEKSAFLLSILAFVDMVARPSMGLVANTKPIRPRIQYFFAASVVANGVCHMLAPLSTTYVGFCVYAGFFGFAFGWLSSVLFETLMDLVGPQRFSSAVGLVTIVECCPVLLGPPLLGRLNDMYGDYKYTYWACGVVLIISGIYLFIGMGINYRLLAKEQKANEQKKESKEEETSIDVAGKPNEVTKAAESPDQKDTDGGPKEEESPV
# Chain of UniProt Q9UPR3 (Q9UPR3 whole entry, looked up): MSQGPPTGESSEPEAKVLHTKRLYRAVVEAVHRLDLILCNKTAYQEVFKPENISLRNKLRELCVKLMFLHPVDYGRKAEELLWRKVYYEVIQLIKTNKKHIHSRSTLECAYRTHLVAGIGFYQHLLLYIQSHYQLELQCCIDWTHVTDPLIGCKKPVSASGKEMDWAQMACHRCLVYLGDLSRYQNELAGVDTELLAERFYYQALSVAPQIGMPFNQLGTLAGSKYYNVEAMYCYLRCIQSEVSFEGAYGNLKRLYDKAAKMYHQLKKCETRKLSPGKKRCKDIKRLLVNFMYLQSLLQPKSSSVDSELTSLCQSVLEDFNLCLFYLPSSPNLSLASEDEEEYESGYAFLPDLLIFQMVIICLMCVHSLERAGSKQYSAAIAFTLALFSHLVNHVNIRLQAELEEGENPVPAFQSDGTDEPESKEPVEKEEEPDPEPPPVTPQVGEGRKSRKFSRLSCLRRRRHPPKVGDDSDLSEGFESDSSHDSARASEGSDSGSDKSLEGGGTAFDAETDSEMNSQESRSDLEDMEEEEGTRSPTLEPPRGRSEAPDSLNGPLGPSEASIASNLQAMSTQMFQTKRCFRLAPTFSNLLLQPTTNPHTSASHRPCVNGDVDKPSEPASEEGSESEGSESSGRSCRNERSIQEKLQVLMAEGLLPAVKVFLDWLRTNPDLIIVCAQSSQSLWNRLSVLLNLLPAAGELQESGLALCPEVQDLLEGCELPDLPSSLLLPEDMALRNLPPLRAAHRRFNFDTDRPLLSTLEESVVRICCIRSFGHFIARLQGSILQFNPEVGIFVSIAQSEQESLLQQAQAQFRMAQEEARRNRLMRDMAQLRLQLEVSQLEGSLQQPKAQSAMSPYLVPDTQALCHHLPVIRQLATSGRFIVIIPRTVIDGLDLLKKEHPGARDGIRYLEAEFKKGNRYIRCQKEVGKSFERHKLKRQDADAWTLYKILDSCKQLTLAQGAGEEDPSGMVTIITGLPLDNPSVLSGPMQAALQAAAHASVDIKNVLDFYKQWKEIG
# Chain of UniProt Q9NTJ3 (Q9NTJ3 whole entry, looked up): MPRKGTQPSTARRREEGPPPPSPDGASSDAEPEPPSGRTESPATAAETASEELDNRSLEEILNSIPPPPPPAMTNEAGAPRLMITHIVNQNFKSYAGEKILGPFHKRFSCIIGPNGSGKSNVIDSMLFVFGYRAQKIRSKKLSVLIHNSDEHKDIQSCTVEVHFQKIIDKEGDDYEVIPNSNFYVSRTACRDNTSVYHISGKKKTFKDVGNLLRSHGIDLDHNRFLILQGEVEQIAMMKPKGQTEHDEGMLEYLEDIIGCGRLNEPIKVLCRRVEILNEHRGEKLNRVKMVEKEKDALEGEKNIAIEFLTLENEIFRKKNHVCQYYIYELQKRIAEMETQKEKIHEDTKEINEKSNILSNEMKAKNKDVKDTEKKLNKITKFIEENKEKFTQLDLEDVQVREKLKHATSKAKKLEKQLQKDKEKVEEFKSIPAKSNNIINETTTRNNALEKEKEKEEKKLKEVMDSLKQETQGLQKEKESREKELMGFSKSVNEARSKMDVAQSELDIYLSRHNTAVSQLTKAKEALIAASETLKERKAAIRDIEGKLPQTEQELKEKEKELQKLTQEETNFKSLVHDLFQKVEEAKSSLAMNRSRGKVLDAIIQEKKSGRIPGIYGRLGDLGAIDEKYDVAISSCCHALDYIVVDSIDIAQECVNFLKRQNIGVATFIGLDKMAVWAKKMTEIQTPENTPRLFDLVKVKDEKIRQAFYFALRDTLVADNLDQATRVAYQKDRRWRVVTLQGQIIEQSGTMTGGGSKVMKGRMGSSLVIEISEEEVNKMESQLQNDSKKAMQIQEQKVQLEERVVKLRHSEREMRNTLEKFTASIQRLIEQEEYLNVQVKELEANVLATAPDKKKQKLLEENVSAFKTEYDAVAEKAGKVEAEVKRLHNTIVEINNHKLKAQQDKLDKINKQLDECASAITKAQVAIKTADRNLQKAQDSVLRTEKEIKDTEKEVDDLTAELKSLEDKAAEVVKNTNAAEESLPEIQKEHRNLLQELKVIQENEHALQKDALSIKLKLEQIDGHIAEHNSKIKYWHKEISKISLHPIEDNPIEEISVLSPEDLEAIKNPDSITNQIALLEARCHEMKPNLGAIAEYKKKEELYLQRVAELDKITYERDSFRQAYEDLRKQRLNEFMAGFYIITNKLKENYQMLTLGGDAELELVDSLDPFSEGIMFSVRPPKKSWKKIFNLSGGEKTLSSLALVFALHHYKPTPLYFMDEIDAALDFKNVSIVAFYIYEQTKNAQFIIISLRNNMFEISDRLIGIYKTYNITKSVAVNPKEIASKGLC
# Chain of UniProt Q9H2D1 (Q9H2D1 whole entry, looked up): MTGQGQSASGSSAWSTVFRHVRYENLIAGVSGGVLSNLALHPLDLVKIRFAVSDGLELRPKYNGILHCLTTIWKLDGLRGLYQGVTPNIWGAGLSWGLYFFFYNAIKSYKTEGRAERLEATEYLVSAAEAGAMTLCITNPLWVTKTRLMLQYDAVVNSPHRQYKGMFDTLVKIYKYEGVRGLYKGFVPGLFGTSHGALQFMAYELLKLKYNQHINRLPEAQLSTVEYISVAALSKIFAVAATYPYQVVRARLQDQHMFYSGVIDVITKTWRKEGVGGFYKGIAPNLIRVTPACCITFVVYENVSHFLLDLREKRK
# Chain of UniProt Q9BXP5 (Q9BXP5 whole entry, looked up): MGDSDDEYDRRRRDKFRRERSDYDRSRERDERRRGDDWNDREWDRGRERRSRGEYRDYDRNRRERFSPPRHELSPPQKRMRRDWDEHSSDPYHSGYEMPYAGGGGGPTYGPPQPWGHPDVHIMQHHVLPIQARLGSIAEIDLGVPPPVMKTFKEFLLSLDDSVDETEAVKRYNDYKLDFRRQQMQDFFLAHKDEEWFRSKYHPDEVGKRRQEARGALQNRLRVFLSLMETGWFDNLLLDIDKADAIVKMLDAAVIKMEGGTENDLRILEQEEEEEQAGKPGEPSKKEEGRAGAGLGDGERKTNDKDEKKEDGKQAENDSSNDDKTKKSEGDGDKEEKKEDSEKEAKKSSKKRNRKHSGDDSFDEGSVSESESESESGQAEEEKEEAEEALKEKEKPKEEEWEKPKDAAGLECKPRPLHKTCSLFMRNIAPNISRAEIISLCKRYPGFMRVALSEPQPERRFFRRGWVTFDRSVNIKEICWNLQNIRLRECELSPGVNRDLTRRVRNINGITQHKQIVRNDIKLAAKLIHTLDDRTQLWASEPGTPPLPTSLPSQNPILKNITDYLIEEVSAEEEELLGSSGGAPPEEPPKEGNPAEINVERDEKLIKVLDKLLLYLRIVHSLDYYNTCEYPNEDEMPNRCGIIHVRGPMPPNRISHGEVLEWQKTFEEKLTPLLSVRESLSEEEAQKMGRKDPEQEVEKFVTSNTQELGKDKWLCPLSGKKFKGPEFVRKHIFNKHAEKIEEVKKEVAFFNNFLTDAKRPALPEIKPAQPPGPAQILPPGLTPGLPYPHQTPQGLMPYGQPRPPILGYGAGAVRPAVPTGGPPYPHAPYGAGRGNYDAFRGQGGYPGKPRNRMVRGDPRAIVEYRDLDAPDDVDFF
# Chain of UniProt Q16594 (Q16594 whole entry, looked up): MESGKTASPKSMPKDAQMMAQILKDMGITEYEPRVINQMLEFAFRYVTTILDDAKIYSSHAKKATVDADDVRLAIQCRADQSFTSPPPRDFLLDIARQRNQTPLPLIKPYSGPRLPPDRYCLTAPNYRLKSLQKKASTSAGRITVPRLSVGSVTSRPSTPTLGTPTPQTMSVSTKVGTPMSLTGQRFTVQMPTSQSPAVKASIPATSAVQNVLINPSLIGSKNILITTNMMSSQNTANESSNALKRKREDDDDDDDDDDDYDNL
# Chain of UniProt Q92844 (Q92844 whole entry, looked up): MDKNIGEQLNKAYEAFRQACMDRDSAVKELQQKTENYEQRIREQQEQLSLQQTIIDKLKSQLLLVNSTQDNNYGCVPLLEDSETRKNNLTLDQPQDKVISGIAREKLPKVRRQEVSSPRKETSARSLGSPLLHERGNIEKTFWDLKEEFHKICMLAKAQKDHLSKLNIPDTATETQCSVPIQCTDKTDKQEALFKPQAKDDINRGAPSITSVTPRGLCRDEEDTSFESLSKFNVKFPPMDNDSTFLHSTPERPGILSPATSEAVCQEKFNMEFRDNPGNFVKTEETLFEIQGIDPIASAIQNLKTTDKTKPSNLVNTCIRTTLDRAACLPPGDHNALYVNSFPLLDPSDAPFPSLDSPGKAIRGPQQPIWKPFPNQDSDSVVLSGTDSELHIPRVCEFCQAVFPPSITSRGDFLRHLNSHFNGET
# Chain of UniProt Q86XK3 (Q86XK3 whole entry, looked up): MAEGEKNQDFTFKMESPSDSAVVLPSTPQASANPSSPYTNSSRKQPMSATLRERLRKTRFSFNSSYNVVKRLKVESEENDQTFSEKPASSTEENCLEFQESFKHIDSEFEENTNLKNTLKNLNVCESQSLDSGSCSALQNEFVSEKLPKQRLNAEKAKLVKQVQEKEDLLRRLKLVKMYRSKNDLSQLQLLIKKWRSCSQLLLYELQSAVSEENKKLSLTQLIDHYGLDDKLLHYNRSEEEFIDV
Target,log2 fold change (lapatinib),log2 fold change (pictilisib),log2 fold change (crizotinib),log2 fold change [1],log2 fold change (duvelisib),log2 fold change (gandotinib),log2 fold change (tozasertib),log2 fold change (doramapimod),log2 fold change (bafetinib),log2 fold change [2],log2 fold change (nilotinib),log2 fold change [3],log2 fold change (dasatinib),log2 fold change [4],log2 fold change [5],log2 fold change (quisinostat),log2 fold change (tipifarnib),log2 fold change [6],log2 fold change [7],log2 fold change [8]
SMC4 (UniProt Q9NTJ3),-0.028,-0.002,-0.007,0.068,0.009,-0.154,-0.012,-0.026,-0.021,-0.051,-0.01,0.009,-0.03,0.016,0.003,-0.014,-0.003,0.027,0.009,-0.023
SPAG5 (UniProt Q96R06),0.013,-0.004,-0.056,-0.016,0.038,-0.11,0.029,0.036,-0.044,0.058,0.026,-0.013,-0.006,0.001,0.02,-0.051,-0.045,0.001,0.004,-0.008
SLC16A1 (UniProt P53985),-0.009,0.019,0.006,-0.341 (active),-0.011,0.22,-0.008,-0.017,-0.041,0.246 (active),0.044,0.043,0.137,-0.009,-0.005,-0.064,0.005,0.012,-0.028,-0.003
TARBP2 (UniProt Q15633),0.035,-0.098,-0.092,0.001,0.07,-0.08,-0.057,0.028,-0.028,0.022,0.003,0.019,-0.038,0.005,-0.056,-0.106,-0.067,0.065,-0.029,0.056
SLC25A32 (UniProt Q9H2D1),-0.032,-0.005,-0.017,-0.151,-0.014,0.098,-0.038,-0.019,-0.022,0.1,0.007,0.033,0.011,0.043,-0.055,-0.015,0.016,0.023,-0.029,-0.026
SMTN isoform 6 (UniProt P53814),0.103,-0.042,-0.012,-0.06,0.033,0.032,0.019,0.006,0.059,0.028,-0.011,0.134,-0.055,-0.022,0.031,-0.065,-0.019,0.021,-0.005,0.089
"SNX6, A0A0A0MRI2",-0.008,0.018,-0.062,0.2,0.003,-0.134,0.022,-0.012,-0.04,-0.088,-0.021,0.009,0.003,0.03,0.027,-0.003,0.007,-0.015,0.016,0.016
SPATA5L1 (UniProt Q9BVQ7),-0.017,0.011,-0.107,0.016,0.001,-0.076,0.013,-0.035,-0.001,0.049,-0.012,-0.003,-0.115,0.016,0.093,-0.059,0.028,0.047,0.039,-0.092
STK25 (UniProt O00506),-0.058,-0.041,0.008,-0.036,-0.055,0.18,0.033,-0.081,0.001,0.005,0.037,0.265,0.235,0.026,0.059,0.013,-0.027,0.165,0.032,-0.009
TAPT1 (UniProt Q6NXT6),-0.007,0.025,-0.044,-0.196,0.012,0.057,0.031,0.024,0.01,0.093,0.009,0.012,0.013,0.03,-0.118,-0.053,0.017,-0.032,0.011,-0.001
SPR (UniProt P35270),-0.015,0.472 (active),0.276,-0.029,-0.059,0.467 (active),0.025,-0.06,-0.09,-0.117,-0.063,0.01,0.201,0.012,0.075,0.077,0.035,0.01,0.02,0.009
SFR1 isoform 2 (UniProt Q86XK3),0.001,0.053,0.006,0.09,0.043,0.169,-0.002,0.068,-0.097,0.261 (active),-0.029,0.068,0.055,0.045,-0.058,-0.029,0.072,-0.004,0.02,-0.039
TAF9 (UniProt Q16594),-0.06,-0.018,-0.004,0.188,0.084,-0.002,0.156,0.001,0.018,-0.057,-0.043,0.049,-0.017,-0.003,0.021,-0.055,-0.029,0.013,0.084,-0.024
SRRT (UniProt Q9BXP5),0.005,-0.029,-0.055,0.059,-0.007,-0.072,0.032,0.066,-0.023,-0.018,-0.013,-0.028,-0.087,-0.005,0.026,-0.058,0.013,0.058,0.016,-0.023
TANK (UniProt Q92844),0.038,-0.03,0.27,0.021,-0.026,0.141,0.108,-0.038,0.023,-0.162,-0.067,0.461 (active),0.069,0.04,0.088,-0.053,-0.071,0.161,0.042,0.01
SMG5 (UniProt Q9UPR3),-0.038,0.057,-0.007,0.01,-0.006,-0.003,0.019,-0.131,-0.035,-0.007,-0.058,0.034,0.003,-0.054,0.03,0.013,-0.115,0.097,0.048,-0.027
